Results on 21 compounds are retold here after PubChem BioAssay (NCI).

The panel holds about 83,000 compounds, 20% with a hit somewhere; the sample as a whole holds those more often.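 Note: values are percent growth. 100 is the growth of untreated cells, values between 100 and 0 indicate rising inhibition; between -100 and 0 indicates cell death.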 Values without a mark were called inactive. The source made the active and inactive calls. How the source made its calls: active means growth percent below 10; inactive means the rest.

Assay in all cases: NCI-60 one-dose screen, 48 h (100 = growth as untreated, 0 = no growth, -100 = all killed)
What all share (details): 10 µM unless noted

Experiment [1] relates to NCI-H23 lung.
The subject of experiment [2] is NCI-H226 lung.
Experiment [3] relates to NCI-H322M lung.
Experiment [4] deals with HOP-62 NSCLC.
Experiment [5] has as its system NCI-H460 lung.
Experiment [6] has as its system HOP-92 NSCLC.
Experiment [7] deals with NCI-H522 lung.
In experiment [8] the test system is A549/ATCC NSCLC.
Experiment [9] concerns 786-0 renal.
The subject of experiment [10] is COLO 205 colon.

On to `COC(=O)[C@H](C)NC(=O)[C@@H](OC)[C@@H]1Cc2cc3cc(OC4CC(OC5CC(O)C(O)C(C)O5)C(O)C(C)O4)c(C)c(O)c3c(O)c2C(=O)[C@H]1OC1CC(OC2CC(OC3CC(C)(O)C(O)C(C)O3)C(O)C(C)O2)C(O)C(C)O1` (stereo not given in full), for which the growth was -31.1% (active) in experiment [1]; -21.5% (active) in experiment [2]; 11.4% in [3]; 13% in experiment [4]; 7.28% (active) in experiment [5]; 3.12% (active) in experiment [6]. Moreover, the growth was -26% (active) in experiment [7], 7.05% (active) in [8], -4.86% (active) in experiment [9] and -20.5% (active) in experiment [10].
`CC(N)C(Cc1ccc(Cl)cc1)c1ccc(Cl)cc1` (stereo not given): the growth in experiment [1] was 92.8%; in experiment [2] it was 88.2%; in [3], 83.4%; in experiment [4], 56%; in experiment [5] it was 66%; in experiment [6], 21.5%. In addition, the growth was -18.1% (active) in experiment [7], 42.1% in experiment [8], 57.1% in experiment [9] and -81.2% (active) in experiment [10].
For the compound `CN1CC[C@@H](c2c(O)cc(O)c3c(=O)cc(-c4ccccc4Cl)oc23)[C@@H]1CO`, the growth in experiment [1] is -26.5% (active); in experiment [2], 7.7% (active); in experiment [3], -1.67% (active); in [4], -21.2% (active); in experiment [5], 4.14% (active); in experiment [6], -2.24% (active). Moreover, the growth in experiment [7] is -13.8% (active); in experiment [8], 4.56% (active); in [9] it was 4.31% (active); in [10], -64.5% (active).
`FC(F)(F)c1ccc(CNc2ccc(Cc3c[nH]c4ncc(Cl)cc34)cn2)cn1`: the growth in experiment [1] is 23.7%; in experiment [2] it was 9.04% (active); in [3], 33.2%; in experiment [4], 23.1%; in [5] it was 44.5%; in experiment [6] it was 37.7%. The growth in experiment [7] was 9.44% (active); in experiment [8], 5.16% (active); in experiment [9] it was -49.3% (active); in [10], -72.4% (active).
As for `Cc1cc(N(CCNc2ccnc3cc(Cl)ccc23)Cc2ccc3c(c2)OCO3)nc(N2CCN(C)CC2)n1`, the growth in [1] was 56.6%; in [2], 75.7%; in experiment [3], 41.5%; in experiment [4] it was 0.334% (active); in experiment [5] it was 18.2%; in [6], -10.2% (active). The growth in [7] was 7.7% (active); in experiment [8], 26%; in [9], -6.41% (active); in [10], -67.1% (active).
`O=S1(=O)OC(c2cc(Cl)c(O)c(Br)c2)(c2cc(Cl)c(O)c(Br)c2)c2ccccc21`: the growth was 103% in experiment [1]; 104% in [2]; 112% in experiment [3]; 99% in experiment [4]; 105% in experiment [5]; 68.5% in experiment [6]. Further, the growth in experiment [7] was 70.8%; in experiment [8], 94.1%; in experiment [9] it was 106%; in experiment [10], 115%.
Take `Cc1cccc(NC(=O)[C@@H]2c3ccccc3C(=O)N(c3ccc(Cl)cc3)[C@H]2c2ccc(Cl)cc2)n1`: the growth in [1] was 57.9%; in [2], 55.1%; in experiment [3], 80.8%; in experiment [4] it was 53.1%; in [5], 52.5%; in [6] it was 42%. Further, the growth is 38.7% in [7], 23.6% in [8], 61.2% in [9] and 30.7% in [10].
Turning to `CN(C)C[C@@H]1CCn2cc(c3ccccc32)C2=C(C(=O)NC2=O)c2cn(c3ccccc23)CCO1`, the growth in experiment [1] is -15.7% (active); in [2], -12.5% (active); in experiment [3], 32.2%; in experiment [4], -67.9% (active); in experiment [5] it was -70.6% (active); in experiment [6], 46.1%. For the same compound, the growth in [7] was -23.1% (active); in experiment [8], -12.4% (active); in [9] it was -69.9% (active); in [10] it was -53.8% (active).
Consider `CCc1nc2cc(F)c(/C=C/C(=O)NO)cc2c(=O)n1CCc1ccccc1`, for which the growth in experiment [1] was 25.9%; in experiment [2], 32.7%; in experiment [3], 23.1%; in experiment [4], 5.35% (active); in experiment [5] it was 7.49% (active); in experiment [6] it was 15.5%. The growth in experiment [7] is -7.46% (active); in experiment [8], 14.9%; in experiment [9] it was -5.29% (active); in experiment [10], -23.3% (active).
`COc1cc(Nc2ncc3c(n2)-c2ccc(Cl)cc2C(c2c(F)cccc2OC)=NC3)ccc1C(=O)O`: the growth in experiment [1] is 77.6%; in [2], 63.2%; in experiment [3] it was 90.4%; in experiment [4] it was 50.2%; in [5] it was 30.7%; in [6], 115%. Further, the growth was 53.5% in [7], 54.2% in [8], 89.1% in experiment [9] and 8.87% (active) in experiment [10].
Consider `Cn1ccnc1C(=O)/C=C/c1ccc(CC(=O)Nc2ccc(C(F)(F)F)cc2)cc1`, for which the growth was 19.4% in experiment [1]; 48.5% in experiment [2]; 6.96% (active) in experiment [3]; -33.7% (active) in experiment [4]; -0.126% (active) in experiment [5]; 38.3% in [6]. For the same compound, the growth in experiment [7] is -3.98% (active); in experiment [8] it was 6.44% (active); in experiment [9] it was 1.74% (active); in experiment [10], 5.87% (active).
In the case of `COc1ccc2c(c1OC)C(=O)O[C@@H]2[C@H]1c2c(c(C#CC#Cc3ccc(F)c(F)c3)c3c(c2OC)OCO3)CCN1C`, the growth is 90.3% in [1]; 95.1% in experiment [2]; 88.8% in experiment [3]; 68% in experiment [4]; 103% in experiment [5]; 82.3% in experiment [6]. Moreover, the growth in [7] is 86.5%; in experiment [8], 67.8%; in experiment [9] it was 93%; in [10], 84.7%.
In the case of `CC1(/C=N/NC(N)=S)NC(=O)NC1=O` (stereo not given), the growth in experiment [1] is 98%; in experiment [2], 95.1%; in experiment [3] it was 107%; in experiment [4], 78.5%; in experiment [5], 105%; in experiment [6], 92.5%. Moreover, the growth was 71.2% in experiment [7], 72.4% in [8], 105% in [9] and 98.7% in [10].
`CCN(CC)Cc1cc(Nc2cc(C(F)(F)F)c(C#N)c3nc4ccccc4n23)ccc1O`: the growth in experiment [1] is 17.2%; in [2], 16.5%; in [3], 16.3%; in experiment [4] it was 14%; in experiment [5] it was 6.25% (active); in experiment [6], -30.2% (active). Further, the growth in experiment [7] was -55.3% (active); in experiment [8], 6.97% (active); in [9] it was 11.9%; in experiment [10] it was -31.4% (active).
On to `CC(C)n1c(NCCc2ccc(O)c(O)c2)nc2c1c(=O)n(C)c(=O)n2C`, for which the growth in experiment [1] was 87.2%; in experiment [2], 90.1%; in experiment [3], 95.1%; in [4] it was 103%; in experiment [5], 100%; in experiment [6] it was 83.7%. The growth in experiment [7] is 85.2%; in experiment [8], 92.8%; in experiment [9] it was 90.4%; in experiment [10], 103%.
Regarding `Cc1cc2c(-c3nc4ccccn4c3NC3CCCCC3)c(O)c(O)cc2c(O)c1-c1c(C)cc2c(-c3nc4ccccn4c3NC3CCCCC3)c(O)c(O)cc2c1O`, the growth in experiment [1] is 30.7%; in [2], 53.6%; in experiment [3] it was 54.9%; in [4], 26%; in experiment [5], 19.2%; in experiment [6], -3.03% (active). The growth in experiment [7] was 15.1%; in experiment [8] it was 22.8%; in experiment [9], 72.4%; in experiment [10], 14.8%.
With `CC(=O)c1c(C)c2cnc(Nc3ccc(N4CCNCC4)cn3)nc2n(C2CCCC2)c1=O`, the growth is 50.9% in experiment [1]; 52.7% in experiment [2]; 31.9% in [3]; 42% in [4]; 14.1% in experiment [5]; 66% in [6]. Moreover, the growth was -76.7% (active) in experiment [7], 22.6% in [8], 24.9% in experiment [9] and 18.5% in experiment [10].
Turning to `O=C1C=CC2(NN=C(c3ccccc3)N2c2cccc(Cl)c2)c2cccc(O)c21` (stereo not given), the growth is 26.3% in [1]; 85.6% in experiment [2]; 95.1% in experiment [3]; 37.9% in [4]; 85.1% in [5]; 110% in [6]. For the same compound, the growth in experiment [7] was 51.3%; in [8] it was 33.2%; in [9] it was 107%; in [10] it was 103%.
Consider `COc1cc2ncnc(Nc3ccc(O)cc3)c2cc1OC`, for which the growth in experiment [1] is 104%; in experiment [2] it was 95.2%; in experiment [3], 12.4%; in [4], 86.5%; in experiment [5], 103%; in experiment [6] it was 78%. Further, the growth is 11% in experiment [7], 45.8% in experiment [8], 83.4% in experiment [9] and 115% in experiment [10].
Consider `COc1ccc(-c2cc3c(oc2=O)-c2ccccc2OC3OC(C)=O)cc1` (stereo not given), for which the growth was 93.4% in experiment [1]; 94.3% in experiment [2]; 100% in [3]; 98.8% in experiment [4]; 104% in experiment [5]; 83.5% in [6]. Moreover, the growth in experiment [7] is 88%; in experiment [8] it was 93.3%; in experiment [9], 91.3%; in experiment [10] it was 97.4%.
On to `Cc1nc(Nc2n[nH]c3c2CN(C(=O)N[C@H](CN(C)C)c2ccccc2)C3(C)C)c2sccc2n1`, for which the growth in [1] was -22.8% (active); in experiment [2], -25.2% (active); in [3], -19.1% (active); in [4], -46.5% (active); in experiment [5], -42.8% (active); in experiment [6], -62.4% (active). For the same compound, the growth in [7] is -45% (active); in experiment [8] it was 0.0643% (active); in [9], -15% (active); in experiment [10] it was -88.6% (active).
